Here are results for 69 compounds from PubChem BioAssay (Tox21).

Results filed as inconclusive are left out. A call without a number means that no potency is given here. Calls of active or inactive are those of the source. Calls follow the shape of the full dose curve.

For this assay, the target named is Beta-2 adrenergic receptor (Homo sapiens) (UniProt P07550). As to the kind of experiment: Adrenergic beta2 receptor (ADRB2) small molecule agonists, cell-based qHTS assay (AID 1963593). Put shortly: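 CHO cells stably over-expressing ADRB2 were plated overnight at 37C, then dosed with compounds plus a stimulation mix containing 100uM IBMX and 25uM Ro-20-1724 for 0.5hr at room temperature. cAMP was measured by HTRF competition, 1hr.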
Potency is read from the fitted curve at half-maximal effect.

Sequence of Beta-2 adrenergic receptor (Homo sapiens) (P07550 whole entry, looked up): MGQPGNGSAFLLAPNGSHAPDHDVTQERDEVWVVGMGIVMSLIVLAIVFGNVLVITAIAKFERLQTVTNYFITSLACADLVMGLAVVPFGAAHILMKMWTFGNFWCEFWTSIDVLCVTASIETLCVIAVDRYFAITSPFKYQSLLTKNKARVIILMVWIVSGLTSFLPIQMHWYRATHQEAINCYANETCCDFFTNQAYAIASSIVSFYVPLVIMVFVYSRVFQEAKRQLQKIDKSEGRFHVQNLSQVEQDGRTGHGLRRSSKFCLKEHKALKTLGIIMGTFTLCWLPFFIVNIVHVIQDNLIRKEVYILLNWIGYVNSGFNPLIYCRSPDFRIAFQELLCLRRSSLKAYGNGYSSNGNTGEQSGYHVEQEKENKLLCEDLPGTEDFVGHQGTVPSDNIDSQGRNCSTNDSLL

`C1CCC(NC2CCCCC2)CC1`: the Potency result was “inactive”.

For `COS(=O)(=O)OC`, the Potency result is “inactive”.

`ClC1=C(Cl)C2(Cl)C3C(Cl)C(Cl)CC3C1(Cl)C2(Cl)Cl` (centres undefined): the Potency was 54.5 µM (active).

With `N#CC(c1ccccc1)c1ccccc1`, the Potency result is “inactive”.

As to `COC[C@H](C)N(C(=O)CCl)c1c(C)csc1C`, the Potency result is “inactive”.

Take `CCCCC1C(=O)NC(=O)N(C2CCCCC2)C1=O` (centres undefined): the Potency result was “inactive”.

`N[C@@H](Cc1ccc(N(CCCl)CCCl)cc1)C(=O)O`: the Potency result was “inactive”.

On to `CC(C)Nc1nc(Cl)nc(NC(C)C)n1`, for which the Potency result is “inactive”.

Consider `N#Cc1cc(Br)c(O)c(Br)c1`, for which the Potency entry was “inactive”.

Regarding `c1ccc2c(c1)oc1ccccc12`, the Potency result was “inactive”.

As to `Cc1cc(Cl)ccc1OCCCC(=O)O`, the Potency result was “inactive”.

As to `COc1cc(OC)nc(NC(=O)NS(=O)(=O)c2ncccc2C(=O)N(C)C)n1`, the Potency entry was “inactive”.

Consider `O=P(O)(Oc1ccccc1)Oc1ccccc1`, for which the Potency entry is “inactive”.

Turning to `C#CCOS(=O)OC1CCCCC1Oc1ccc(C(C)(C)C)cc1` (centres undefined), the Potency entry is “inactive”.

Take `Clc1cnc(Oc2ccc(Oc3ncc(Cl)cc3Cl)cc2)c(Cl)c1`: the Potency entry is “inactive”.

For `CCCCCCCCCCCCCC[P+](CCCCCC)(CCCCCC)CCCCCC`, the Potency result was “inactive”.

As to `CCC(CC)Nc1c([N+](=O)[O-])cc(C)c(C)c1[N+](=O)[O-]`, the Potency result is “inactive”.

Consider `O=C(O)c1nn(Cc2ccc(Cl)cc2Cl)c2ccccc12`, for which the Potency entry was “inactive”.

On to `COC(=O)c1c(C(F)F)nc(C(F)(F)F)c(C2=NCCS2)c1CC(C)C`, for which the Potency entry is “inactive”.

In the case of `ClC(Cl)=C(c1ccc(Cl)cc1)c1ccc(Cl)cc1`, the Potency result is “inactive”.

Turning to `CCC(Br)(CC)C(=O)NC(N)=O`, the Potency entry was “inactive”.

For `CCN(CC)C(=O)C(C)Oc1cccc2ccccc12` (centres undefined), the Potency result is “inactive”.

With `c1ccc(N2CCNCC2)cc1`, the Potency entry was “inactive”.

For the compound `CCCCCCCCOC(=O)c1ccc(C(=O)OCCCCCCCC)c(C(=O)OCCCCCCCC)c1`, the Potency entry is “inactive”.

For the compound `CN(C)c1ccc(C(=O)c2ccc(N(C)C)cc2)cc1`, the Potency entry is “inactive”.

Regarding `Nc1cnn(-c2ccccc2)c(=O)c1Cl`, the Potency result was “inactive”.

Consider `CCCC1CCCCN1` (centres undefined), for which the Potency result was “inactive”.

Take `CC(O)CCO` (centres undefined): the Potency result is “inactive”.

`COCC(=O)N(c1c(C)cccc1C)N1CCOC1=O`: the Potency entry was “inactive”.

For `O=C([O-])c1ccccn1.O=C([O-])c1ccccn1.O=C([O-])c1ccccn1.[Cr+3]`, the Potency result was “inactive”.

Regarding `O=C(NC(=O)c1ccccc1Cl)Nc1ccc(OC(F)(F)F)cc1`, the Potency result is “inactive”.

Regarding `CCCC[N+]1(C)CCCC1` (tested in a mixture with another compound), the Potency entry is “inactive”.

Take `N#CCC#N`: the Potency entry was “inactive”.

As for `CCCCOP(=O)(CCCC)OCCCC`, the Potency result was “inactive”.

For `COC(=O)c1ccccc1N`, the Potency entry is “inactive”.

In the case of `N#CN=C(N)N`, the Potency result was “inactive”.

`CCC1(CC)C(=O)C=CNC1=O`: the Potency result was “inactive”.

With `COc1cc(OC)nc(Sc2cccc(Cl)c2C(=O)O)n1`, the Potency entry is “inactive”.

Consider `NC1(c2ccccc2)CCCCC1`, for which the Potency entry is “inactive”.

Consider `COC(=O)Cc1ccccc1`, for which the Potency entry is “inactive”.

In the case of `CCOC(=O)c1ccccc1C(=O)OCC`, the Potency entry is “inactive”.

As for `Cc1cc(Cl)ccc1O`, the Potency entry is “inactive”.

As to `CCN(CCO)CCO`, the Potency result was “inactive”.

With `CCCCN=C=O`, the Potency entry is “inactive”.

In the case of `NCc1cccnc1`, the Potency result was “inactive”.

Consider `CCOC(=O)Nc1cccc(OC(=O)Nc2ccccc2)c1`, for which the Potency result is “inactive”.

With `C=CCSSCC=C`, the Potency entry is “inactive”.

`CC1(C)[C@H](C(=O)O[C@H](C#N)c2cccc(Oc3ccccc3)c2)[C@@H]1/C=C(\Cl)C(F)(F)F`: the Potency result was “inactive”.

`CNC(=O)Oc1c(C(C)(C)C)cc(C)cc1C(C)(C)C`: the Potency result is “inactive”.

For the compound `CC[N+]1(CC)CCC(OC(=O)C(O)(c2ccccc2)c2ccccc2)C1` (centres undefined), the Potency result was “inactive”.

Take `C=CC(=O)OCCCCCC(C)C`: the Potency entry was “inactive”.

On to `N#CC1(N=NC2(C#N)CCCCC2)CCCCC1`, for which the Potency result was “inactive”.

Consider `Nc1nc(=S)[nH][nH]1`, for which the Potency entry is “inactive”.

As for `CNC`, the Potency result is “inactive”.

For `O=C(O)COc1ccc(Cl)cc1Cl`, the Potency entry is “inactive”.

For the compound `O=C(CCN1CC1)OCC(CO)(COC(=O)CCN1CC1)COC(=O)CCN1CC1`, the Potency entry was “inactive”.

In the case of `CCCCCON=O`, the Potency entry was “inactive”.

On to `CCCCOCCOC(C)=O`, for which the Potency result is “inactive”.

Turning to `ClCc1cccnc1`, the Potency entry was “inactive”.

On to `O=c1oc2ccccc2c(O)c1C(CC(O)c1ccc(-c2ccc(Br)cc2)cc1)c1ccccc1` (centres undefined), for which the Potency entry is “inactive”.

Regarding `CC(C)(C)OOC(C)(C)CCC(C)(C)OOC(C)(C)C`, the Potency entry is “inactive”.

Consider `CSc1nc(NC(C)C)nc(NC(C)C)n1`, for which the Potency result is “inactive”.

Turning to `Cc1ccc(OP(=O)(Oc2ccc(C)cc2)Oc2ccc(C)cc2)cc1`, the Potency result was “inactive”.

For the compound `C1=Cc2cccc3cccc1c23`, the Potency entry was “inactive”.

For the compound `CNC(=O)Oc1ccccc1OC(C)C`, the Potency entry was “inactive”.

Turning to `C[C@H]1C(=O)O[C@@H]2CCN3CC=C(COC(=O)[C@](C)(O)[C@]1(C)O)[C@H]23`, the Potency result is “inactive”.

Regarding `O=c1ccc(=O)[nH][nH]1`, the Potency result was “inactive”.

As to `Nc1nc(N)nc(Cl)n1`, the Potency entry is “inactive”.

In the case of `CCCCC(CC)COC(=O)c1c(Br)c(Br)c(Br)c(Br)c1C(=O)OCC(CC)CCCC` (centres undefined), the Potency result is “inactive”.
